Measured values taken from PubChem BioAssay (Tox21).
Values without a mark were called inactive. Inconclusive results are not listed. Entries that show only a call come without a potency. Calls of active or inactive are those of the source. Unless noted, calls come from the whole dose curve.

Assays:
[1] = Nuclear factor erythroid 2-related factor 2/antioxidant responsive element (Nrf2/ARE) small molecule agonists: qHTS cell viability counter screen in human keratinocytes (AID 1919968; active = well fitted curve in the direction sought with a large enough effect in the repeat runs; an effect the other way counts as inactive or inconclusive; note: nearly all actives have a fitted effect of over 55% in size)
Method in brief: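 Stably transfected HaCaT (KeratinoSens), 1,500/well. Test agents in DMSO were applied for 23 h, 37 C/5% CO2. CellTiter-Fluor was incubated 1 h before the fluorescence read.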

[2] = Nuclear factor erythroid 2-related factor 2/antioxidant responsive element (Nrf2/ARE) small molecule agonists: luciferase reporter gene qHTS assay in human keratinocytes (AID 1919969); note: nearly all actives have a fitted effect of over 35% in size
[3] = biological target: Gonadotropin-releasing hormone receptor (Homo sapiens) (UniProt P30968); assay: Human gonadotropin-releasing hormone receptor (GnRHR) small molecule agonists, calcium flux assay in GnRHR-HEK293 cells (AID 1920063); note: nearly all actives have a fitted effect of over 35% in size
Chain of Gonadotropin-releasing hormone receptor (Homo sapiens) (P30968 whole entry, looked up): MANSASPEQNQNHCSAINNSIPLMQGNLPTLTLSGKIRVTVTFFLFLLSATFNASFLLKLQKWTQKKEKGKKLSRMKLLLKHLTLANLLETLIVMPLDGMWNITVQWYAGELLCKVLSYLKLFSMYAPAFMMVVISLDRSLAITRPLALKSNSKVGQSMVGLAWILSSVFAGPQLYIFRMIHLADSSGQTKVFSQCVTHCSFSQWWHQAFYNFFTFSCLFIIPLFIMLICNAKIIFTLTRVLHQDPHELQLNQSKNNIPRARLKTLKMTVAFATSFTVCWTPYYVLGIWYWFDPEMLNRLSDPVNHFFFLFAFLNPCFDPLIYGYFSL
Method in brief: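 Stable human GnRHR HEK293 line. 18 h plating, then calcium dye for 1 h at 37 C. Agonist-mode compound addition from DMSO stocks; fluorescence monitored 3 min.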

[4] = G protein-coupled receptor (GPCR) small molecule agonists, calcium flux assay: HEK293 wild type cell line counter screen (AID 1920065)
Method in brief: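 Following 18 h incubation at 37 C/5% CO2, plates got calcium dye for 1 h; compounds, ATP or DMSO were then pinned in and fluorescence followed kinetically (480/540 nm).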

[5] = p53 small molecule agonists, cell-based qHTS assay with rat liver microsomes (AID 1963578)
Method in brief: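 p53RE-bla cells, 4,000/well, pre-incubated 5 h, then given compounds plus rat liver microsomes (0.5 mg/mL final) and NADPH (0.5 mg/mL final). Incubation 16 h at 37 C; beta-lactamase reporter read by LiveBLAzer fluorescence after 2 h at room temperature.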

[6] = p53 small molecule agonists, cell-based qHTS assay with human liver microsomes: qHTS cell viability counter screen (AID 1963579); note: nearly all actives have a fitted effect of over 45% in size
Method in brief: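 p53RE-bla cells, 4,000/well, dosed 5 hours after plating, with human liver microsomes (0.5 mg/mL final) plus NADPH (0.5 mg/mL final), 16 hours at 37 C. Viability read as CellTiter-Glo luminescence after 30 min at room temperature.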

[7] = p53 small molecule agonists, cell-based qHTS assay with rat liver microsomes: qHTS cell viability counter screen (AID 1963580); note: nearly all actives have a fitted effect of over 45% in size
Method in brief: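 Cytotoxicity counter screen: intracellular ATP measured by CellTiter-Glo luminescence in the same wells as the beta-lactamase reporter read, on HCT-116 p53RE-bla cells exposed 16 h at 37 C to compounds with rat liver microsomes and NADPH, each 0.5 mg/mL final.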

[8] = p53 small molecule agonists, cell-based qHTS assay: qHTS cell viability counter screen (AID 1963581); note: nearly all actives have a fitted effect of over 45% in size
Method in brief: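 qHTS counter screen: 16 h compound exposure at 37 C of p53RE-bla HCT-116 cells (4,000 per well, seeded 5 h prior), cell viability by ATP luminescence.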

[9] = biological target: 5-hydroxytryptamine receptor 2A (Homo sapiens) (UniProt P28223); assay: 5-hydroxytryptamine receptor 2A (HTR2A) small molecule antagonists, cell-based qHTS assay (AID 1963586); note: nearly all actives have a fitted effect of over 45% in size; note: potency is the fitted concentration of half-maximal effect
Chain of 5-hydroxytryptamine receptor 2A (Homo sapiens) (P28223 whole entry, looked up): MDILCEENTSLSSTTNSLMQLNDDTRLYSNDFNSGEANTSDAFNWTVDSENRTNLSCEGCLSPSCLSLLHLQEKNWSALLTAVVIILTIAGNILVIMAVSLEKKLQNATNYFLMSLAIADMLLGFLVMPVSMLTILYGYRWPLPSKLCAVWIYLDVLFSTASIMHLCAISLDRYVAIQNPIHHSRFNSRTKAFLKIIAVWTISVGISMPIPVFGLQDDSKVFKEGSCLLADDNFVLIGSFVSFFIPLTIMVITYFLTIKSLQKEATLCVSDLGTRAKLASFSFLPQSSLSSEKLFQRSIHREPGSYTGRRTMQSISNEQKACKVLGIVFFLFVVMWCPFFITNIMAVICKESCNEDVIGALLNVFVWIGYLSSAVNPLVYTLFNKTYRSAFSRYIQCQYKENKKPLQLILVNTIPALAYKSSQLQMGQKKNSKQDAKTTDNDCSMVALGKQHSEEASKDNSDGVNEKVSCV
Method in brief: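 CHO cells stably expressing human HTR2A were plated for 18 h at 37 C, then loaded with calcium dye for 1 h. Compounds were preincubated 5 min at room temperature before DOI (4 nM solution) was added. Kinetic fluorescence was read for 3 min.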

[10] = biological target: 5-hydroxytryptamine receptor 2A (Homo sapiens) (UniProt P28223); assay: 5-hydroxytryptamine receptor 2A (HTR2A) small molecule agonists, cell-based qHTS assay (AID 1963587); note: nearly all actives have a fitted effect of over 30% in size; note: potency is the fitted concentration of half-maximal effect
Method in brief: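 CHO cells stably expressing human HTR2A, plated 18 h, loaded with calcium dye 1 h at 37 C. Agonist mode: compounds added and intracellular calcium fluorescence recorded kinetically for 2 min at 1 sec intervals.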

[11] = biological target: Muscarinic acetylcholine receptor M1 (Homo sapiens) (UniProt P11229); assay: Cholinergic receptor muscarinic 1 (CHRM1) small molecule antagonists, cell-based qHTS assay (AID 1963588); note: nearly all actives have a fitted effect of over 40% in size
Chain of Muscarinic acetylcholine receptor M1 (Homo sapiens) (P11229 whole entry, looked up): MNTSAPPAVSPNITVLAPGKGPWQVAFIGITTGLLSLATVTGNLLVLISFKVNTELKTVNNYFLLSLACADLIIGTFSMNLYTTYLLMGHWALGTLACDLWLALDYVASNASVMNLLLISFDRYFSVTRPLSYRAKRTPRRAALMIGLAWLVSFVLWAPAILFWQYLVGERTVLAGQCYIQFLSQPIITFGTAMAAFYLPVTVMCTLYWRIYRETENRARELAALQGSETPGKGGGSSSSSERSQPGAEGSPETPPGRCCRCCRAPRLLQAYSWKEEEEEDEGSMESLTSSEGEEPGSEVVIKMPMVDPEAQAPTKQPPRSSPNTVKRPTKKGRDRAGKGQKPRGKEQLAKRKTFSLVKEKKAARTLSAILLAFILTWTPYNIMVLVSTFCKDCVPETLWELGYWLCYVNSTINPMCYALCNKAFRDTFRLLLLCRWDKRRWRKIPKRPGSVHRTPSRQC
Method in brief: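 Compounds were tested at 15 concentrations in three independent runs. Dye-loaded CHRM1-CHO cells were exposed 5 min at room temperature before stimulation by acetylcholine added at 50nM. Intracellular calcium was read kinetically on FDSS for 3 min.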

[12] = biological target: Muscarinic acetylcholine receptor M1 (Homo sapiens) (UniProt P11229); assay: Cholinergic receptor muscarinic 1 (CHRM1) small molecule agonists, cell-based qHTS assay (AID 1963589); note: nearly all actives have a fitted effect of over 35% in size
Method in brief: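 Kinetic fluorescence (1 s intervals) of calcium-sensitive dye in human M1 CHO cells after compound addition; cells pre-incubated 18 h at 37 C/5% CO2 and dye-loaded 1 h.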

[13] = cAMP Responsive Elements (CRE) small molecule agonists, cell-based qHTS assay (AID 1963590)
Method in brief: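 Test agents in DMSO were incubated 3 h at 37 C/5% CO2 with CRE-bla HEK 293T cells seeded 18 h earlier; LiveBLAzer B/G FRET substrate was added and read after 2 h at room temperature.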

[14] = cAMP Responsive Elements (CRE) small molecule antagonists, cell-based qHTS assay (AID 1963591; active = well fitted inhibition curve with a large enough effect in the signal ratio in the repeat runs, not every such curve was filed as active; the % refers to the signal ratio)
Method in brief: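 Reporter line CRE-bla HEK 293T in dialyzed-FBS DMEM; cells preincubated 18 h, treated 3 h with compound plus NKH477 (0.25 uM final); LiveBLAzer FRET, 2 h RT.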

[15] = biological target: Beta-2 adrenergic receptor (Homo sapiens) (UniProt P07550); assay: Adrenergic beta2 receptor (ADRB2) small molecule antagonists, cell-based qHTS assay (AID 1963592); note: series mostly up to about 92 µM; nearly all actives have a fitted effect of over 50% in size
Chain of Beta-2 adrenergic receptor (Homo sapiens) (P07550 whole entry, looked up): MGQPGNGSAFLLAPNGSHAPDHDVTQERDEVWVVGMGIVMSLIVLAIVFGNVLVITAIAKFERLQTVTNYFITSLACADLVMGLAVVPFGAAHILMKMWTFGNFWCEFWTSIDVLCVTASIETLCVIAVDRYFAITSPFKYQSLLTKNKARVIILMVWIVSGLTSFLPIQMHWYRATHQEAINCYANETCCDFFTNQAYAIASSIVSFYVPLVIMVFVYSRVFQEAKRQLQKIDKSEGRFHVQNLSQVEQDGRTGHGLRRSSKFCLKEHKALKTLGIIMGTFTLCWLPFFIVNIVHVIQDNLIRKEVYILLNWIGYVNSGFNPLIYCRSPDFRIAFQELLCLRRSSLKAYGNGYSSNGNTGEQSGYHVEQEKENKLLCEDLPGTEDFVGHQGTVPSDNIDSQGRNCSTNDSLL
Method in brief: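 Assay format: CHO-ADRB2 cells, 18-20hr seeding at 37C/5% CO2, then compound plus 1nM isoproterenol agonist mix for 0.5hr RT. Homogeneous time-resolved fluorescence cAMP detection after 1hr, expressed as 665/615 nm ratio.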

[16] = biological target: D(2) dopamine receptor (Homo sapiens) (UniProt P14416); assay: Dopamine D2 receptor (DRD2) small molecule antagonists, cell-based qHTS assay (AID 1963595; active = well fitted inhibition curve with a large enough effect in the signal ratio in the repeat runs, with a control signal flat; the % refers to the signal ratio)
Chain of D(2) dopamine receptor (Homo sapiens) (P14416 whole entry, looked up): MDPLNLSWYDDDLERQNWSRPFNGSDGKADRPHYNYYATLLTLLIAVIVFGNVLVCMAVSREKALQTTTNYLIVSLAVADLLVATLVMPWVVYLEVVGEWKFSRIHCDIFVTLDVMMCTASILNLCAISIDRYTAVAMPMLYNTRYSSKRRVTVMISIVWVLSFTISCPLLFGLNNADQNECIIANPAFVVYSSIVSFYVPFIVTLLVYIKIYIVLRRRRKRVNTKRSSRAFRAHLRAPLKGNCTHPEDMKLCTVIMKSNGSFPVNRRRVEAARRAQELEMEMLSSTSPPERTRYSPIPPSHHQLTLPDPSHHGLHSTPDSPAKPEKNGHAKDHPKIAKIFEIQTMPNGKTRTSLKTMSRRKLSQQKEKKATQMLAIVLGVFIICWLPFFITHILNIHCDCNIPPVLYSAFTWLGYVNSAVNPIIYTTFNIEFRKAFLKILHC
Method in brief: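 In this cell-based antagonist screen, compounds act for 10 min at room temperature before a 30 min challenge with 12 nM quinpirole and 200 nM NKH477. cAMP is quantified by HTRF competition in DRD2-HEK293 cells containing 0.1 mM Ro20-1724.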

[17] = biological target: KiSS-1 receptor (Homo sapiens) (UniProt Q969F8); assay: Human kisspeptin (KISS1R) small molecule agonists, calcium flux assay in KISS1R-HEK293 cells (AID 1920064; active = well fitted curve in the direction sought with a large enough effect in the repeat runs; an effect the other way counts as inactive or inconclusive)
Chain of KiSS-1 receptor (Homo sapiens) (Q969F8 whole entry, looked up): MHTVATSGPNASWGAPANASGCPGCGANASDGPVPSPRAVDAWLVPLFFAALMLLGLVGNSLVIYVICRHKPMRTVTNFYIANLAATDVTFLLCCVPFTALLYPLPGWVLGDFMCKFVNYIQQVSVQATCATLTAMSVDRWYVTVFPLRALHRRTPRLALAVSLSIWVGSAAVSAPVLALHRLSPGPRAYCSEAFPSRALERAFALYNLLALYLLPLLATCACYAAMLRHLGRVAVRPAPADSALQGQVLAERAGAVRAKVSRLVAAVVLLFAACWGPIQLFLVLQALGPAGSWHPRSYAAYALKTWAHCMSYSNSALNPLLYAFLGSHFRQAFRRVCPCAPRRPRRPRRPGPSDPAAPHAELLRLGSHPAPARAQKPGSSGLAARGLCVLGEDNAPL
Method in brief: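 After overnight (18 h) culture at 37 C/5% CO2, human KISS1R-HEK293 cells received calcium dye for 1 h, then test compound; emission at 540 nm (excitation 480 nm) was tracked for 3 min.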

[18] = biological target: D(2) dopamine receptor (Homo sapiens) (UniProt P14416); assay: Dopamine D2 receptor (DRD2) small molecule agonists, cell-based qHTS assay (AID 1963594); note: nearly all actives have a fitted effect of over 35% in size
Method in brief: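 HEK293 cells stably expressing human DRD2, pre-treated with PDE inhibitor Ro20-1724 (0.1 mM final) and compound 10 min at room temperature, then stimulated with NKH477 (200nM […]) for 30 min. cAMP read by HTRF (665/620 nm).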

[19] = p53 small molecule agonists, cell-based qHTS assay with human liver microsomes (AID 1963577)
Method in brief: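 p53RE-bla cells, 4,000/well, compound added after 5 h, with human liver microsomes 0.5 mg/mL and NADPH 0.5 mg/mL final; 16 h at 37 C, then LiveBLAzer 2 h RT, fluorescence.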

[20] = biological target: Beta-2 adrenergic receptor (Homo sapiens) (UniProt P07550); assay: Adrenergic beta2 receptor (ADRB2) small molecule agonists, cell-based qHTS assay (AID 1963593);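 note: CHO cells stably overexpressing human ADRB2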
Method in brief: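 CHO cells stably over-expressing ADRB2 were plated overnight at 37C, then dosed with compounds plus a stimulation mix containing 100uM IBMX and 25uM Ro-20-1724 for 0.5hr at room temperature. cAMP was measured by HTRF competition, 1hr.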

Compound | Potency [1] | Potency [2] | Potency [3] | Potency [4] | Potency [5] | Potency [6] | Potency [7] | Potency [8] | Potency [9] | Potency [10] | Potency [11] | Potency [12] | Potency [13] | Potency [14] | Potency [15] | Potency [16] | Potency [17] | Potency [18] | Potency [19] | Potency [20]
CC(C)N(Cc1ccccc1)C(=O)C(C)(C)C | inactive | inactive | inactive | inactive | inactive | inactive | inactive | inactive | inactive | inactive | inactive | inactive | inactive | inactive | inactive | inactive | – | – | – | –
c1ccc2nc(N3CCNCC3)ccc2c1 | inactive | inactive | inactive | – | – | – | inactive | – | 3.3 nM (active) | 4.8 nM (active) | inactive | – | inactive | inactive | inactive | inactive | inactive | inactive | – | –
CN1[C@@H]2CC[C@H]1CC(OC(=O)c1cc(Cl)cc(Cl)c1)C2 (some centres undefined) | inactive | inactive | – | inactive | inactive | inactive | inactive | inactive | inactive | – | – | inactive | inactive | inactive | inactive | inactive | inactive | inactive | inactive | –
O=C1CN=C(c2ccccc2)c2cc([N+](=O)[O-])ccc2N1 | inactive | inactive | inactive | – | – | inactive | inactive | – | – | – | – | – | inactive | inactive | inactive | inactive | inactive | inactive | – | –
CC1Sc2c(C(=O)O)c(=O)c3cc(F)c(N4CCNCC4)cc3n21 (centres undefined) | inactive | inactive | – | inactive | inactive | inactive | inactive | inactive | inactive | inactive | inactive | inactive | – | – | – | inactive | inactive | inactive | inactive | –
ClCCCCCCCl | inactive | inactive | inactive | inactive | – | inactive | inactive | inactive | inactive | inactive | inactive | inactive | inactive | inactive | inactive | inactive | – | inactive | – | inactive
N#CCCl | inactive | inactive | – | inactive | inactive | inactive | inactive | inactive | inactive | inactive | inactive | inactive | – | – | inactive | inactive | inactive | inactive | inactive | inactive
CCOP(=S)(OCC)Oc1cc(-c2ccccc2)on1 | inactive | inactive | inactive | inactive | – | inactive | inactive | inactive | inactive | inactive | inactive | inactive | – | – | inactive | inactive | – | inactive | – | –
